The text below walks through data of PubChem BioAssay AID493169 (National Center for Advancing Translational Sciences (NCATS), 2011).

Inconclusive results are not listed. Where a call stands in place of a potency, no number is given. The source made the active and inactive calls. The call rests on the fitted dose curve; in most records, active means well fitted inhibition curve with a large enough effect; inconclusive means small, poorly fitted or top-dose-only effect; inactive means flat fitted curve, though single readings scatter.
Potency means the concentration at half of the fitted maximal effect.

The assay in a line: CHOP2 Reporter Counterscreen Assay for Inhibitors of Ubiquitin-specific Protease USP2a.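 Further: activated enterokinase alone at 50 pM in a cell-free format rather than USP2a or CHOP2; nearly all actives have a fitted effect of over 55% in size.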 As to conditions: purified enterokinase, fluorogenic substrate, 485/531 nm; series mostly up to 38.3 µM. The gist of the method: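 Cell-free counterscreen with pre-activated enterokinase alone (50 pM final) in 20mM Tris-HCl pH 8.0, 2mM CaCl2, 2mM beta-mercaptoethanol, 0.05% CHAPS; compound preincubation 30 min RT, reporter substrate 25nM final, fluorescence read after 10 min (Ex 485/Em 531).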
For orientation: The purpose of a counterscreen is to sort out artefacts and off-target activity.
In the case of `Cc1cccc(-c2nnc3n2N=C(c2ccc(Br)cc2)CS3)c1`, the Potency result was “inactive”.
As to `O=C(N/N=C/c1ccc(F)cc1)c1cc(-c2ccco2)nc2ccccc12`, the Potency was 2.24 µM (active).
`CCn1c(=O)c(C(=O)Nc2ccccc2S(N)(=O)=O)c(O)c2ccccc21`: the Potency is 11.2 µM (active).
For `O=C(Nc1ccccc1)Nc1snnc1C(=O)Nc1cccc(O)c1`, the Potency entry is “inactive”.
In the case of `COC(=O)C1CCN(C(=O)COC(=O)CC(NC(N)=O)c2ccc(Cl)cc2)CC1` (stereo not given), the Potency entry is “inactive”.
Regarding `COc1ccc(O)c(-c2cc(-c3ccc(F)cc3)n[nH]2)c1`, the Potency entry is “inactive”.
Turning to `O=C1Nc2ccc(S(=O)(=O)N3CCCCCC3)c3cccc1c23`, the Potency entry was “inactive”.
In the case of `O=C1NC(=Nc2ccc3ccccc3c2)S/C1=C/c1ccco1`, the Potency is 10 µM (active).
Take `C[C@@H]1CC[C@]2(C(=O)O)CC[C@]3(C)C(=CCC4[C@]56CC[C@@](O)(OC5)C(C)(C)C6CC[C@]43C)C2[C@H]1C` (stereo not given in full): the Potency entry is “inactive”.
In the case of `Cc1cccn2c(=O)c3cc(C(=O)NCCN4CCOCC4)c(=N)n(CCN4CCOCC4)c3nc12`, the Potency result is “inactive”.
As for `c1ccc(-c2nc3nc4ccccc4nc3n2Cc2ccco2)cc1`, the Potency result is “inactive”.
As for `CC(C)CCn1c(CN2CCN(C(=O)c3ccco3)CC2)nc2c1c(=O)n(C)c(=O)n2C`, the Potency entry is “inactive”.
With `Nn1c(Nc2ccccc2)nc2ccccc2c1=O`, the Potency result was “inactive”.
To `O=C1COc2ccc(C(=O)COC(=O)/C=C/c3ccc(Br)o3)cc2N1` belongs 2.82 µM (active); to `Cc1cc(-c2csc(NC(=O)c3ccc(=O)[nH]c3)n2)c(C)n1Cc1ccccc1`, “inactive”; to `COc1ccc2cc(CN(C(=O)Nc3ccccc3)C3CCCC3)c(=O)[nH]c2c1`, “inactive”.
As for `CC(=O)c1ccc(NC(=O)CC(NCCC2=CCCCC2)C(=O)O)cc1` (stereo not given), the Potency result is “inactive”.
In the case of `COc1ccc(S(=O)(=O)NCCSCc2ccco2)cc1OC`, the Potency was 10 µM (active).
With `C#CCOCCOCCOCCNc1nc(N2CCN(C(=O)CCCCCCCCCCNC(=O)[C@H]([C@@H](C)CC)n3cc(CCCCCN)nn3)CC2)nc(N2CCN(C(=O)CCCCCCCCCCNC(=O)[C@H](CCCCN)n3cc(CCCC(=O)O)nn3)CC2)n1` the figure was 7.94 µM (active).
Regarding `C[C@H](CO)N1C[C@H](C)[C@@H](CN(C)S(=O)(=O)c2ccc(Cl)cc2)Oc2ccc(NS(=O)(=O)c3ccccc3)cc2CC1=O`, the Potency result was “inactive”.
As for `CC1CCCCN1CCNC(=O)CC1Oc2ccccc2NC1=O` (stereo not given), the Potency result was “inactive”.
As for `COc1ccc(/C=C(\NC(=O)c2ccc(OC)c(OC)c2)C(=O)N2CCN(C)CC2)cc1`, the Potency entry is “inactive”.
Consider `O=C(CSc1nc(O)cc(=O)n1-c1ccccc1)NC1CCCCC1`, for which the Potency result is “inactive”.
Regarding `O/N=C/c1ccccc1OCc1ccccc1F`, the Potency result is “inactive”.
`CCc1cc(C(=O)N=Nc2c(O)[nH]c3ccc([N+](=O)[O-])cc23)c2ccccc2n1`: the Potency is 8.91 µM (active).
As for `O=C(CSc1ccc2nnc(-c3cccc(F)c3)n2n1)N1CCCc2ccccc21`, the Potency entry is “inactive”.
Consider `CCNc1sc(C(=O)c2cccs2)c(N)c1-c1nc2ccccc2s1`, for which the Potency result is “inactive”.
As to `CC(C)(C)C1CCc2nc(NC(=O)Cc3cn4ccsc4n3)sc2C1` (stereo not given), the Potency result is “inactive”.
For `CCN=C1SC(C(=O)Nc2cccc(OCC)c2)CC(=O)N1CC` (stereo not given), the Potency entry was “inactive”.
Consider `CCOC(=O)Cn1c(=O)oc2cc(S(=O)(=O)Nc3cc(Cl)ccc3OC)ccc21`, for which the Potency entry is “inactive”.
As for `O=C(CCN1C(=O)/C(=C\c2ccco2)SC1=S)Nc1ccc(C(=O)O)c(O)c1`, the Potency was 10 µM (active).
Take `COc1ccc(-n2c(O)c(/C=N/n3cnnc3)c3ccccc3c2=O)cc1`: the Potency entry was “inactive”.
With `CC(=O)N1c2c(cc(Br)cc2S(=O)(=O)NCc2cccnc2)CC1C` (stereo not given), the Potency entry is “inactive”.
Regarding `CCCOC(=O)CCCCC1SCC(NC(=O)OC)C1NC(=O)OC` (stereo not given), the Potency entry was “inactive”.
For `O=C(O)CC(C(=O)O)N1C(=O)/C(=C/C=C/c2ccco2)SC1=S` (stereo not given), the Potency is 3.55 µM (active).
For `O=C1/C(=C/C=C/c2ccco2)SC(=S)N1NS(=O)(=O)c1ccccc1`, the Potency is 3.55 µM (active).
Consider `Cc1ccc2[nH]c(=O)c(COC(=O)c3ccccn3)cc2c1`, for which the Potency entry was “inactive”.
Consider `O=C1N=c2ccccc2=C1c1sc(Nc2ccc(O)cc2)nc1O`, for which the Potency was 8.91 µM (active).
As for `COc1ccc(-c2noc(CSc3nnc(Cc4ccccc4)n3-c3ccc(Cl)cc3)n2)cc1`, the Potency entry is “inactive”.
For the compound `O=C(Nc1ccc(Nc2ccncc2)cc1)c1ccc(Nc2ccnc3ccc([N+](=O)[O-])cc23)cc1`, the Potency was 3.55 µM (active).
